These results are taken from PubChem BioAssay (Tox21).

Test [1] can be described thus: qHTS assay to identify small molecule antagonists of the estrogen related receptor (ERR) signaling pathway from Tox21 library - cell viability counter screen (AID 1224834). Further: nearly all actives have a fitted effect of over 30% in size. The method, boiled down: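 CellTiter-Fluor fluorescence measured; ERR cells; 17.5 h compound incubation at 37 C; 30 min reagent step.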
(In general: qHTS replaces the single test concentration by a dilution series.)

For test [2], the target named is Luciferin 4-monooxygenase (Photinus pyralis) (UniProt P08659). Kind of test: qHTS assay to identify small molecule inhibitors of firefly luciferase (AID 1224835). Further: nearly all actives have a fitted effect of over 25% in size. Further: potency means the concentration at half of the fitted maximal effect. An outline of the steps:
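Biochemical qHTS: compounds run as interplate titrations against purified firefly enzyme, with D-luciferin and ATP each at its KM concentration. Light output recorded by CCD imaging.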

Test [3] can be described thus: qHTS assay to identify small molecule agonists of the constitutive androstane receptor (CAR) signaling pathway - cell viability counter screen (AID 1224836). Further: nearly all actives have a fitted effect of over 45% in size. The method, boiled down: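 HepG2-CYP2B6-hCAR, 2500 cells/well, 4 h pre-incubation; cpd 15 conc + PK11195 0.75 uM final; 23 h, 37 C/5% CO2; CellTiter-Fluor, fluorescence.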
The nature of test [4]: qHTS assay to identify small molecule antagonists of the constitutive androstane receptor (CAR) signaling pathway - cell viability counter screen (AID 1224837). Further: nearly all actives have a fitted effect of over 45% in size. The method, boiled down: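 Using CellTiter-Fluor, viability is scored in HepG2 cells stably carrying hCAR and a 2.2kb CYP2B6 reporter after 23 hr compound exposure across 15 concentrations, with CITCO present at 50 nM.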

Test [5] addresses Nuclear receptor subfamily 1 group I member 3 (Homo sapiens) (UniProt Q14994). Nature of the test: qHTS assay to identify small molecule antagonists of the constitutive androstane receptor (CAR) signaling pathway (AID 1224838).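 Further: HepG2 cells stably expressing hCAR with CYP2B6 luciferase reporter stimulated by CITCO; nearly all actives have a fitted effect of over 40% in size.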 An outline of the steps:
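Reporter luminescence was quantified after 24 h exposure of hCAR/CYP2B6-2.2kb double-stable HepG2 cells to compounds at 15 concentrations in the presence of 50 nM CITCO final.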

The target is the same in test [6]. Kind of test: qHTS assay to identify small molecule agonists of the constitutive androstane receptor (CAR) signaling pathway (AID 1224839). Further: nearly all actives have a fitted effect of over 15% in size. Further: potency means the concentration at half of the fitted maximal effect. The method, boiled down: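 HepG2-CYP2B6-hCAR cells, 2500/well, 4 h pre-incubation; compounds 15 conc.; PK11195 0.75 uM final; 24 h, 37 C/5% CO2; ONE-Glo luciferase read.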
A short description of test [7]: qHTS assay to identify small molecule antagonists of the estrogen related receptor signaling pathway with the pleiotropic PPARgamma coactivator (PGC) from Tox21 10K library - cell viability counter screen (AID 1224840; active means well fitted cell-killing curve with a large enough effect in the repeat runs, not every such curve was filed as active; further: nearly all actives have a fitted effect of over 40% in size). The method, boiled down:
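Here the PGC/ERR cells serve as a cytotoxicity control: they are exposed to compounds for 17.5 hours at 37 C, and live-cell signal is quantified using CellTiter-Fluor fluorescence.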

Test [8] can be described thus: qHTS assay to identify small molecule antagonists of the estrogen related receptor signaling pathway with the pleiotropic PPARgamma coactivator (PGC) from Tox21 10K library (AID 1224841; call rule not given here; further: actives are mostly falling curves and most rising ones were filed inactive; nearly all actives have a fitted effect of over 50% in size). The method, boiled down:
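Each well held 2,000 PGC/ERR cells, pre-incubated six hours (37 C, 5% CO2). Test substances in DMSO were added by pin tool and left for 18 h at 37 C before luciferase detection by One-Glo.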

The nature of test [9]: qHTS assay to identify small molecule agonists of the estrogen related receptor signaling pathway with the pleiotropic PPARgamma coactivator (PGC) from Tox21 10K library (AID 1224842). Further: nearly all actives have a fitted effect of over 15% in size. The method, boiled down:
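PGC/ERR reporter cell line, 2,000 cells per well, incubated 6 h at 37 C before 23 nL compound in DMSO was added. After 18 h at 37 C, One-Glo luminescence read following 30 min at room temperature.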

A short description of test [10]: qHTS assay to identify small molecule agonists of the hypoxia (HIF-1) signaling pathway - cell viability counter screen (AID 1224844; calls by dose curve; further: nearly all actives have a fitted effect of over 50% in size). The method, boiled down: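 Multiplexed with the HRE beta-lactamase assay, this viability read used CellTiter-Glo luminescence (30 min, RT) on HRE-bla ME-180 cells treated 17 hrs with compounds in 0.5% dialyzed FBS medium.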
Test [11] in a line: qHTS assay to identify small molecule agonists of H2AX (AID 1224845; active means well fitted activation curve with a large enough effect in the signal ratio in the repeat runs, not every such curve was filed as active; the % refers to the signal ratio; further: potency means the concentration at half of the fitted maximal effect). An outline of the steps:
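Wild-type CHO-K1 cells, plated overnight, exposed 3hr at 37C to 15 concentrations (0.76% DMSO final). Lysed, then HTRF anti-pH2AX (S139) cryptate and anti-H2AX-d2 antibodies, 24 hr room temperature; 665/620 nm emission read.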

The nature of test [12]: qHTS assay to identify small molecule agonists of the hypoxia (HIF-1) signaling pathway (AID 1224846; active means well fitted activation curve with a large enough effect in the signal ratio in the repeat runs, not every such curve was filed as active; the % refers to the signal ratio). An outline of the steps:
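Hypoxia-pathway activation was scored as increased beta-lactamase from an HRE-controlled reporter in ME-180 cells; plated at 2,000 cells per well with 0.5% dialyzed FBS, they were exposed 17 hrs to compounds and then given CCF4-AM.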

Test [13] in a line: qHTS assay to identify small molecule antagonists of the estrogen related receptor (ERR) signaling pathway from Tox21 library (AID 1224848). Further: nearly all actives have a fitted effect of over 50% in size. The method, boiled down: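 ERR reporter cell line (from NTP) seeded 2,000 cells/well, rested 6 h at 37 C/5% CO2, then pin-dosed with compounds in DMSO. After 18 h at 37 C, ONE-Glo added; luminescence read after 30 min at room temperature.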

The nature of test [14]: qHTS assay to identify small molecule agonists of the estrogen related receptor (ERR) signaling pathway from Tox21 library (AID 1224849; calls by dose curve; further: nearly all actives have a fitted effect of over 15% in size). As to conditions: ERR reporter cell line, ONE-Glo luciferase, 18 h. An outline of the steps: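 Six hours post-seeding at 37 C/5% CO2, ERR cells receive DMSO-solubilised compounds; after 18 h at 37 C, ONE-Glo reagent is applied and luminescence recorded.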

Test [15] is described as follows: qHTS RealTime-Glo MT Cell Viability Assay in HepG2 cells - 24 hour (AID 1224867). Further: nearly all actives have a fitted effect of over 50% in size. An outline of the steps: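 Real-time, nonlytic viability: 600 HepG2 cells/well mixed with NanoLuc enzyme plus prosubstrate; 5 h settle, compound (DMSO) added by pintool; luminescence monitored over 40 h at 37 C.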
Test [16] can be described thus: qHTS RealTime-Glo MT Cell Viability Assay in HEK293 cells - 32 hour (AID 1224868). An outline of the steps: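 Cells + reagent dispensed (600 cells/well, HEK293) → 5 h at 37 C/5% CO2 → 23 nL compound in DMSO pinned → 40 h at 37 C → luminescence read at 0, 8, 16, 24, 32, 40 h.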
The nature of test [17]: A CellTox Green Cytotoxicity Assay to monitor cytotoxicity in HEK293 cells - 0 hour (AID 1224869). Further: nearly all actives have a fitted effect of over 50% in size. An outline of the steps: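 Seeding of HEK293 cells together with cytotoxicity dye preceded a 5 h incubation at 37 C/5% CO2. Test compounds in DMSO were then added and fluorescence monitored across 40 h.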
Test [18] addresses Thyrotropin receptor (Homo sapiens) (UniProt P16473). Kind of test: qHTS assay to identify small molecule agonists of the thyroid stimulating hormone receptor (TSHR) signaling pathway (AID 1224843; calls by dose curve; further: nearly all actives have a fitted effect of over 45% in size). An outline of the steps: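 TSHR-HEK293 cells in agonist mode, 30 min room-temperature step, then cAMP measured by competitive HTRF (cAMP-d2 with anti-cAMP cryptate) after 1 h at room temperature. Tested at 15 concentrations in triplicate.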

Test [19] is described as follows: qHTS assay to identify small molecule agonists of H2AX - cell viability counter screen (AID 1224847; calls by dose curve; further: top concentration of the series differs between compounds; nearly all actives have a fitted effect of over 30% in size). An outline of the steps: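 Cells plated first: CHO-K1, 1000 per well in 10% FBS medium, incubated overnight at 37C. Then 15-point compound titration added (final DMSO 0.76%) for 3 hr. Finally CellTiter-Glo added and luminescence read.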

Structures are written as SMILES. “And” between values parts separate entries of the source, which are not always exact repeats. Equal values may be shown once. Records with an inconclusive call do not appear. Some compounds were tested as several samples or in several runs, with calls that do not always agree. The source made the active and inactive calls. Unless noted, the call rests on the fitted dose curve; in most records, active means well fitted curve in the direction sought with a large enough effect in the repeat runs; inconclusive means weak or mixed curves; inactive means no such curve, though single readings can be large; an effect the other way counts as inactive or inconclusive.
On the % scale 0 is the no-effect control and ±100 the full control effect.

Chain of Nuclear receptor subfamily 1 group I member 3 (Homo sapiens) (Q14994 whole entry, looked up): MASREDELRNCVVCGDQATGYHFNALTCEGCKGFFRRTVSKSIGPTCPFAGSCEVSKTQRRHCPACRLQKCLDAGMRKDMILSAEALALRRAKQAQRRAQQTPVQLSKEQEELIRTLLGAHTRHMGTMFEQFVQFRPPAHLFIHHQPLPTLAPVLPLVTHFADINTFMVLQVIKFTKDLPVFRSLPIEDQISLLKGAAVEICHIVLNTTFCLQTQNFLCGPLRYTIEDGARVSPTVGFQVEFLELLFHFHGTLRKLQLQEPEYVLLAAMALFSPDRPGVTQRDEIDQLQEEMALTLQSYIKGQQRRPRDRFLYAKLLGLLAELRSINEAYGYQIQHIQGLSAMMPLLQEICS
Chain of Luciferin 4-monooxygenase (Photinus pyralis) (P08659 whole entry, looked up): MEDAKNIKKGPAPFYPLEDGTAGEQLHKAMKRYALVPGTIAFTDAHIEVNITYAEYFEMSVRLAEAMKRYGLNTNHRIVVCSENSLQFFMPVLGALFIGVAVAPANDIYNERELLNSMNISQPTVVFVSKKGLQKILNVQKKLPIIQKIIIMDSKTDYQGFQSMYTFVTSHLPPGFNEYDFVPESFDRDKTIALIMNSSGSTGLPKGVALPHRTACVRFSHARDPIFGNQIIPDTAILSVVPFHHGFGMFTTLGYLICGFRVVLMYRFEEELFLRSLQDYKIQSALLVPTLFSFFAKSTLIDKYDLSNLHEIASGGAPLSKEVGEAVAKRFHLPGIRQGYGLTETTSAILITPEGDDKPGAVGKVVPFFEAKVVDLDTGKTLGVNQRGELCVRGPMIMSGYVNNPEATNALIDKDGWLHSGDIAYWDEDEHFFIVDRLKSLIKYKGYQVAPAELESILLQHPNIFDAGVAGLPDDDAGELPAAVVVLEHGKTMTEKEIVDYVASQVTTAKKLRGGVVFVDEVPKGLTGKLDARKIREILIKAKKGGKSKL
Chain of Thyrotropin receptor (Homo sapiens) (P16473 whole entry, looked up): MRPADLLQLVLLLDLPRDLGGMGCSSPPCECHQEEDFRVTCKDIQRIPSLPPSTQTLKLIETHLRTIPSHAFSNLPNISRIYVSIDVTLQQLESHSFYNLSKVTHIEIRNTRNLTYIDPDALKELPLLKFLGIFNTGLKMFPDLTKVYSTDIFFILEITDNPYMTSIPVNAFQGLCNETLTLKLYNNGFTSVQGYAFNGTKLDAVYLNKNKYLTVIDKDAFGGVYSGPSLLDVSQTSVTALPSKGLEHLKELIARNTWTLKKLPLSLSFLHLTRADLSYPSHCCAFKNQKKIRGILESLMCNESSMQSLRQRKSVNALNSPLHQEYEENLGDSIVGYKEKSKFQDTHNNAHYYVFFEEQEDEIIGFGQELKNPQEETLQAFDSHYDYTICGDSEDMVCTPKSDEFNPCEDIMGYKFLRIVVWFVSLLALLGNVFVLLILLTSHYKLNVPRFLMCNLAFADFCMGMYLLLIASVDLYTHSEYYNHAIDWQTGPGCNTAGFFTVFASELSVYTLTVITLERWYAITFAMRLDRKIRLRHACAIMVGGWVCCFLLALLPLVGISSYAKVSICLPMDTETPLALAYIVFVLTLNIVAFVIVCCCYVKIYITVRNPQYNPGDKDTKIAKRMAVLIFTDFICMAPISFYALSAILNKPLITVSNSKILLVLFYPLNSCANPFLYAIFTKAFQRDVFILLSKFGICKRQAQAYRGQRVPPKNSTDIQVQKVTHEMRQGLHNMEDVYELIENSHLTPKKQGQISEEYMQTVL

With `CCCCNC(N)=O`, the Potency entry in test [1], in test [2], in test [3], in [4], in test [5] and in [6] was “inactive” each time. Further, the Potency result in test [7], in test [8], in test [9], in test [10], in test [11] and in test [13] was “inactive” throughout. In addition, the Potency entry in [15], in test [16] and in test [17] was “inactive” throughout. Besides, the compound was called inactive in test [12]. In addition, the activity change, positive = activation in test [14] (at 92.4 µM (top of the series)) is 7.41% (inactive) and 4.54% (inactive).

Turning to `OCC1CCCO1` (stereo not given), the Potency entry in [1], in [2], in test [3], in test [4], in test [5] and in [6] was “inactive” each time. In addition, the Potency entry in test [7], in test [10], in test [11], in [15] and in [17] was “inactive” each time. In test [12], the outcome was inactive.

For `O=S(=O)(O)CCS`, the Potency result in test [1], in [2], in test [3], in test [4], in test [5] and in [6] was “inactive” each time. For the same compound, the Potency result in [7], in test [8], in test [9], in test [18], in test [10] and in test [11] was “inactive” each time. The Potency result in [13], in test [15] and in test [17] was “inactive” in each case. In test [12], the call was inactive. Moreover, the activity change, positive = activation in [14] (at 42.5 µM (top of the series)) was -0.0445% (inactive); in test [14] (at 92.4 µM (top of the series)) it was -7.56% (inactive).

`Oc1ccc(OCc2ccccc2)cc1`: the Potency result in [1], in [3], in test [4], in [5], in test [7] and in test [18] was “inactive” each time. Moreover, the Potency entry in [10], in [15] and in test [17] was “inactive” each time. Further, the Potency is 31.1 µM (active) and 17.4 µM (active) in [2]; 23.8 µM (active) in test [6]; 22.1 µM (active) and inactive in test [11]. In addition, the result in [12] was inactive.

`CCCCOCCO`: the Potency result in test [1], in test [2], in test [3], in test [4], in test [5] and in test [6] was “inactive” in each case. Also, the Potency entry in test [7], in test [8], in [9], in test [18], in test [10] and in test [11] was “inactive” in each case. For the same compound, the Potency entry in [19], in [13], in test [15], in test [16] and in [17] was “inactive” throughout. In test [12], the result was inactive. Further, the activity change, positive = activation in test [14] (at 92.4 µM (top of the series)) was 5.31% (inactive) and -0.958% (inactive).

Regarding `NCc1cccc(CN)c1`, the Potency result in [1], in test [2], in test [3], in [4], in test [5] and in test [6] was “inactive” throughout. Besides, the Potency entry in test [7], in test [18], in [10], in [11], in [19] and in [15] was “inactive” in each case. The Potency result in test [16] and in test [17] was “inactive” in each case. Further, in [12], the call was inactive.

In the case of `C=C(C#N)C(=O)OCC`, the Potency result in [1], in [2], in test [3], in [4], in test [5] and in test [6] was “inactive” each time. For the same compound, the Potency result in [7], in test [8], in test [9], in test [18], in test [10] and in [11] was “inactive” in each case. For the same compound, the Potency entry in test [13], in test [15] and in test [17] was “inactive” each time. In addition, in [12], the result was inactive. Besides, the activity change, positive = activation in test [14] (at 92.4 µM (top of the series)) is 7.93% (inactive) and 0.135% (inactive).

Consider `C=CC(=O)OCCCCCCCC(C)C`, for which the Potency entry in test [1], in test [2], in test [3], in test [4], in [5] and in test [6] was “inactive” in each case. Moreover, the Potency entry in test [7], in test [18], in [10], in [11], in [15] and in [16] was “inactive” throughout. Also, in test [17], the Potency result is “inactive”. Further, the compound was called inactive in test [12].
